# This is a sample that favours compounds with a hit; in the whole collection about 0.74% have one here.
# p97 inhibitor = inhibitors of human p97 ATPase. P55072. recombinant p97 ATPase, Kinase-Glo ATP luminescence, 3 h. inhibition, % at 8 µM. 220,000 tested, 0.42% active; in the data active = inhibition above about 15%;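 note: 0% = DMSO vehicle and 100% = wells lacking enzyme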
# Tb hexokinase = T. brucei hexokinase 1 inhibition; recombinant TbHK1, G6PDH-coupled NADH A340; 220,000 tested, 0.11% active; inhibition, % at 10 µM;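 active = inhibition of 50% or more in the single-dose primary screen; inactive = inhibition below 50%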
# Efa HMGR inh = E. faecalis class II HMG-CoA reductase inhibition. inhibition, % at 10 µM. purified E. faecalis HMGR, NADPH absorbance 340 nm kinetic. 190,000 tested, 0.41% active;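 active = inhibition above a set limit, the median over all tested compounds plus 3 SD, cut at about 9.5% in these data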;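 note: enzyme runs in reverse so mevalonate oxidation gives rising NADPH absorbance; 0% = complete reaction with DMSO and 100% = background rate lacking mevalonate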
# Furin inhibitor = blocks human furin protease activity; AID 463115; purified furin, fluorogenic substrate cleavage; inhibition, % at 20 µM or 30 µM; P09958; 220,000 tested, 0.061% active; in the data active = inhibition above about 25%
# Redox H2O2 prof = compounds producing H2O2 with reducing agent – biochemical, NIH compound library profiling, artefact control for MLSCN library redox annotation, primary screen; 200,000 tested, 0.03% active; activation, % at 10 µM; DTT-dependent redox cycling H2O2, phenol red/HRP absorbance; 100% = 100 µM peroxide control, 0% = buffer;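 active = activation of at least 50% relative to the plate's high and low controls in the primary single-dose screen; inactive = activation below 50%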;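 note: compound incubated with DTT at 0.8 mM final as the reducing agent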
# pCIP destab = p/CIP protein destabilization; Q05BA5; F442A p/CIP-EGFP cells, EGFP fluorescence, 16 h; decrease of EGFP signal, % at 10 µM; 290,000 tested, 0.01% active;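 active = EGFP signal decrease of at least 30% at 10 µM or well 3 SD below plate mean, unless failing retest; inactive = the rest, including hits failing retest or dose response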
# Numbers without * were called inactive; · = no result given.
SMILES,p97 inhibitor,Tb hexokinase,Efa HMGR inh,Furin inhibitor,Redox H2O2 prof,pCIP destab
Cn1c(OCc2cccnc2)nc2c1c(=O)n(Cc1ccc(Br)cc1)c(=O)n2C,-6,-9,14*,-12,0,3
CCc1nnc(NC(=O)CCC(=O)NC2CC2)s1,·,·,·,·,·,2
CCN(CC)CC(=O)Nc1ccc(/C(C)=N/NC2=NCCN2)cc1,1,-3,9.7*,-20,-1,-5
CN(C)C(=O)CCC(=O)N1CCCC(N2CCN(c3cccc(C(F)(F)F)c3)CC2)C1 (stereo not drawn),·,·,·,·,·,4
COc1ccc(S(=O)(=O)n2nc(-c3cc(OC)c(OC)c(OC)c3)cc2N)cc1OC,4,-6,-4,-26,0,-4
CN1C(=O)C(C)(C)c2cc(S(=O)(=O)N3CCN(c4cccc(Cl)c4)CC3)ccc21,·,·,·,·,·,-6
CC(C)(C)C(=O)N1CCC[C@H]1C(O)(c1ccccc1)c1ccccc1,-1,4,14*,-12,0,3
O=C1/C(=C/c2ccc(F)cc2)SC(=S)N1Nc1ncc(C(F)(F)F)cc1Cl,19*,-6,0,-2,1,19
CC(C)C(=O)NC(=S)Nc1ccccn1,20*,-2,-3,-11,2,-6
COc1ccc(-c2c(N)n[nH]c2C)cc1OC,4,1,15*,-24,1,-10
Cc1ccc(-c2nc(NCC3CCCO3)sc2C)cc1 (stereo not drawn),3,3,12*,-25,1,-18
O=C(N/N=C/C=C/c1ccccc1)c1cnccn1,4,-62,1,-6,0,3
NCc1nc(-c2ccc(Cl)cc2)no1,-1,-11,-3,-29,0,-16
COc1ccc(S(=O)(=O)N2CCOCC2)cc1NC(=O)CSc1cccc[n+]1[O-],3,-5,·,-3,·,11
CCOC(=O)Cn1c(C)[n+](CC(=O)c2ccccc2)c2ccccc21,6,-4,·,-22,·,-9
C/C(=N/NC(=O)c1ccc(-c2ccccc2)cc1)c1cccc(O)c1,·,·,·,·,·,-15
CC(C)NC(=O)CC(=O)N/N=C\c1ccccc1C(=O)O,3,-3,-2,-31,0,-18
O=C(CCCN1C(=O)/C(=C\c2cccs2)SC1=S)Nc1ccccn1,0,0,14*,-16,-2,2
CCOc1ccc(CN2CCN(Cc3cc4ccccc4[nH]3)CC2CCO)cc1 (stereo not drawn),6,1,14*,-17,0,-20
O=C(NCC(O)CO)c1ccc2[nH]c3ccccc3c2c1 (stereo not drawn),9,-4,0,-17,1,-5
O=C(N/C(=C\c1ccc(Cl)cc1)C(=O)N1CCOCC1)c1ccc([N+](=O)[O-])cc1,3,-8,5,-6,-1,-10
CCN(CC)S(=O)(=O)c1ccc(N2CCOCC2)c(NC(=O)c2cc(-c3ccccn3)nc3ccccc23)c1,4,-10,12*,-28,-1,-46
CC1(C)CC(=O)C(C=Nc2cccnc2/N=C/C2=C(O)CC(C)(C)CC2=O)=C(O)C1,9,-2,5,55*,-1,-5
Cc1nnc(SC/C=C/c2ccccc2)n(N)c1=O,4,-3,9.8*,-24,0,-10
CC(=O)OCC1=C(C(=O)O)N2C(=O)C(NC(=O)c3ccc(F)cc3)C2SC1 (stereo not drawn),7,4,11*,-25,0,-2
SMILES,p97 inhibitor,Tb hexokinase,Efa HMGR inh,Furin inhibitor,Redox H2O2 prof,pCIP destab
CCCCCCCCCCCCCCCC[n+]1cccc2ccccc21,-1,55*,1,-7,0,-2
Cc1ccc(CN(CC(=O)NC2CCCC2)C(=O)CSc2nnc(COc3ccccc3)o2)cc1,1,-3,-11,25*,4,13
CC(C)(C)c1ccc(C(CC(=O)O)NC(=O)Cc2ccc(F)cc2)cc1 (stereo not drawn),2,1,-1,-6,0,-8
O=C(NNC(=O)C(O)(c1ccccc1)c1ccccc1)C1CC1,2,-3,11*,-25,4,9
Cc1ccccc1-c1oc(C)c(C)[n+]1[O-],1,3,15*,-21,-1,-3
N#C/C(=C(\O)Cc1ccccc1)c1nc2ccccc2[nH]1,-5,-4,-1,-5,0,-4
O=c1cc(-c2ccccc2)[nH]n1-c1nc2ccccc2[nH]1,-2,-2,-4,0,1,0
Cc1sc2ncnc(SCC(=O)N(C(C)C)C(C)C)c2c1C,2,0,11*,-22,0,14
CC(C)(C)OC(=O)N/N=C\c1ccc([N+](=O)[O-])s1,5,-7,2,-27,0,-5
CC(=O)NC(Cc1cccc(C)c1)C(=O)NC1CCN(C(=O)NCc2ccccc2)CC1 (stereo not drawn),·,·,·,·,·,-12
COc1ccc(CNC(=O)CNC(=O)c2cccs2)c(OC)c1,·,·,·,·,·,7
COc1ccc(S(=O)(=O)N(CC(=O)NCC2CCCO2)Cc2ccccc2)cc1 (stereo not drawn),·,·,·,·,·,0
Cc1ccc(Cn2nnc3c(=O)[nH]c(C4CCN(S(=O)(=O)c5ccccc5F)CC4)nc32)cc1,·,·,·,·,·,1
C=CCNC(=S)/C(=C(\[O-])c1ccc(Cl)cc1)[n+]1ccccc1,15*,-13,·,-14,·,-5
Cc1cc(OCC(O)CN2CCc3ccccc3C2)ccc1Cl (stereo not drawn),·,·,·,·,·,-3
Cc1cccc(/N=C/C2=C(O)CC(C)(C)CC2=O)n1,7,-17,·,46*,·,8
CCc1ccc(NC(=O)CC2C(=O)Nc3c2c(=O)n(C)c(=O)n3C)cc1 (stereo not drawn),-2,-5,12*,-16,1,-12
Cc1ccc(-c2cc(C(=O)O)n(-c3ccc(S(N)(=O)=O)cc3)n2)cc1,-3,-3,16*,-31,0,1
Cc1cc(N)n2ncc(-c3ccc(Cl)cc3)c2n1,8,-18,11*,-20,1,11
COc1ccc(Cn2c(C)c(C)c(C#N)c2NC(=O)Nc2ccc(Cl)cc2)cc1,1,-10,11*,-23,-8,-10
CC(NC(=O)c1cc(=O)[nH]c2ccccc12)c1ccccc1 (stereo not drawn),1,-14,12*,-9,-1,-6
COc1cc(/C=C(/Sc2nnc(-c3ccc(F)cc3)o2)C(=O)O)ccc1OC(F)F,8,-21,10*,-26,0,2
CCCC1=NN2C(=N)/C(=C\c3ccc(OCCOc4ccc(NC(C)=O)cc4)c(OC)c3)C(=O)N=C2S1,·,·,·,·,·,-6
CC1(C)CC(=O)C=C(N=CC2=C(O)CC(C)(C)CC2=O)C1,2,3,-7,-12,0,1

# Screening results from PubChem BioAssay.
